Assay results taken from ChEMBL document CHEMBL3988442, “University of Dundee, Small-Polar-MMV Screening Library” (2021).
The whole screen tested about 48,000 compounds, of which about 13,000 (27%) showed an effect of 50% or more. The list shows a part of the results.

test system: Wolbachia pipientis; assay: Anti-Wolbachia Cell-Based Screen; format: functional; design: scale not given: in the data most compounds retested in dose-response had high values; conditions: 5 µM

SMILES	Percent Effect
CCc1[nH]ncc1C(=O)N1CCCN(Cc2cnn(C)c2)CC1	-4.439%
CCOc1cc(C(=O)N(C)C)ccc1NC(=O)c1ccsc1	-5.987%
CC1(C(=O)N2CCN(c3cnccn3)CC2)CNCCO1 (centres undefined)	114.6%
Cn1c(=O)c2cc(C(=O)NCCc3ccccc3)ccc2n(C)c1=O	97.39%
Cc1nn(C)cc1C1=NS(=O)(=O)N(C)C(C(=O)Nc2ccc(Cl)cc2)=C1	140.7%
CN(CC1(CO)CCOCC1)[C@@H]1c2ccccc2C2(CCNCC2)[C@H]1O	1.582%
CC(C)CNC(=O)c1nc2c(s1)CCN(C(=O)c1cccnc1)CC2	-3.468%
CSc1ccc(CNC2CCN(CCc3ccncc3)CC2)cc1	-23.46%
COCc1noc(C2(c3ccc(F)cc3)CCC2)n1	-10.25%
CCc1nc2n(n1)CCCC2Nc1nc(C2CC2)ns1 (centres undefined)	8.759%
Cl.NCC1CCCCN1C(=O)Cc1ccc(F)c(F)c1 (centres undefined)	-20.4%
CNC(=O)CN1CCOC(c2ccccc2C(F)(F)F)C1 (centres undefined)	-19.7%
CCCS(=O)(=O)N1CCC2(CN(c3ccsc3)C(=O)CN2C)C1.O=C(O)C(F)(F)F (centres undefined)	2.599%
Cc1cnn(CCC(=O)N2CCCN(c3ncccc3C#N)CC2)c1	7.127%
O=C(CO[C@@H]1CC[C@H]2[C@H]1OCCN2c1ncccn1)N1CCCC1.O=C(O)C(F)(F)F	-14.02%
CC(C)C[C@H](N)COc1cccc(F)c1Oc1cccc(Cl)c1	101.2%
COCCN(Cc1ccc(F)cc1C#N)CC(F)(F)F	-22.68%
Cc1ccc(CN(C)C(=O)CN2CCCC(Cn3cncn3)C2)cc1 (centres undefined)	90.35%
CN1CCCN(S(=O)(=O)c2cn(C)cn2)c2cc(Cl)ccc21	-2.244%
CCN(Cc1nc2c(cnn2C)c(=O)[nH]1)Cc1ccccc1C	-3.933%
Cc1ccc(-c2ncc(CN3CCOC(c4ccco4)C3)s2)o1 (centres undefined)	2.096%
CN(C)C(=O)N[C@@H]1CN(C2CCOCC2)[C@@H]2CCCO[C@@H]21.O=C(O)C(F)(F)F	-11.3%

SMILES	Percent Effect
CCOC(=O)N1CCN(C(=O)Cc2c(C)nc(C)[nH]c2=O)CC1	-14.69%
CC(=O)Nc1ccc(CNC(=O)CNCc2nnc(C)o2)cc1	-22.07%
CN(Cc1cncs1)C1CCN(C(=O)OC(C)(C)C)CC1	3.797%
Cc1cc(=O)n2nc(Oc3ccc(C#N)cc3Cl)sc2n1	80.29%
Cc1nccn1[C@@H]1CC[C@@H](NC(=O)CCOc2ccccc2)[C@H]1O	125.1%
Cc1ccc2nc(CN3CCN(C4CCCCC4)C(=O)C3)cc(O)c2c1	-5.19%
Cc1cc(NCC2(O)CCOCC2)c2ccccc2n1	18.91%
Cc1csc(CNC(=O)Nc2ccc3c(c2)OCO3)n1	95.91%
O=C(NCc1ccccn1)c1cnc(C2CCCN2)cn1 (centres undefined)	135%
CN(C)CCN(Cc1ccc(Cl)cc1)C(=O)c1cc[nH]n1	3.118%
CCOC(=O)CNC(=O)C1OC(c2ccccc2)=NN1C(C)=O (centres undefined)	105.7%
COC(=O)CCC(=O)N1CCC2(CN(Cc3ccccc3)C2)C1	108.2%
CS(=O)(=O)c1nnc(NC(=O)CCc2ccc(Cl)s2)[nH]1	-11.44%
CC1CCCCN1C(=O)c1nc2c(n1C(C)C)CCN(C(=O)C1CC1)C2 (centres undefined)	-21.18%
Cc1nc(S(=O)(=O)CCn2cccn2)n(C2CCCCC2)c1C	-17.58%
C/C=C(\C)CN(CCN1CCOCC1)Cc1ccco1	118.7%
CNc1nc(CS(=O)(=O)c2ccccc2)cs1	7.424%
Cc1cc(C)c(CNC(=O)NCc2ccc3c(c2)CCC3)c(=O)[nH]1	-7.046%
CN(C)C(=O)COC[C@]12COC[C@H]1CN(CC1CCC1)C2.O=C(O)C(F)(F)F	-8.978%
O=C(O)C(F)(F)F.O=C1CC[C@]2(CC[C@@H](NCc3ccc4c(c3)OCO4)CC2)N1	-34.14%
Cc1noc2nc(C3CCN(Cc4cccnc4)CC3)cc(C(F)F)c12.Cl	-9.901%
COCCNC(=O)c1sc(Nc2ccc(Cl)cn2)nc1C	19.38%

SMILES	Percent Effect
N#Cc1ccc2c(c1)CN(C(=O)C1CC=CC1)C2c1cnco1 (centres undefined)	-2.479%
CC1N(CC2CC2)C(=O)COC12CCN(Cc1nccs1)CC2.O=C(O)C(F)(F)F (centres undefined)	-4.952%
O=C1CC(NS(=O)(=O)c2ccc3ccccc3c2)CN1 (centres undefined)	96.97%
CN(Cc1ccc2nsnc2c1)CC1(O)CNCCOC1 (centres undefined)	-20.02%
COCCN1CCC(CNC(=O)C2(c3ccc(Br)cc3)CCCC2)C1 (centres undefined)	150.6%
CCc1ccc2c(c1)C(CCNC(=O)CCc1ccsc1)C(=O)N2 (centres undefined)	24.64%
Cc1cc2ccncc2n1CC1(O)CCN(C(=O)c2cccnc2)CC1	107.2%
Cn1nc(C2CCN(C(=O)c3cccs3)CC2)c2cccnc21	107.6%
CC(OCC1CC1)C(=O)N1CCCN(Cc2nccn2C)CC1 (centres undefined)	15.71%
O=C(NCc1ccc(CN2CCCCC2)cc1)Nc1cccnc1	-23.63%
CCNc1ncc(C(=O)NCCNc2ccncc2C)cn1	11.05%
CC1CN(Cc2ccccn2)CCN1c1ccc2nncn2n1 (centres undefined)	99.39%
Cc1cccc2c1nc1n2[C@@H](CNC(=O)c2cnccn2)COC1	-0.5308%
Cc1cc(-c2nn3c(C)nnc3s2)n[nH]1	0.3213%
O=C(c1csc(-c2cccs2)n1)N1CCN2CCCCC2C1 (centres undefined)	1.576%
COc1ccc(-c2cc(=O)n3c(n2)CCCCC3)cc1	99.63%
CCCc1cc(C(=O)N2CCC3(CCCN(CCO)C3=O)C2)cs1 (centres undefined)	-0.6433%
CC(C)Cn1cc(NC(=O)c2cccc(N(C)C)c2)cn1	-6.196%
Cc1ccccc1CSc1nc(N)cc(N2CC[C@@H](O)C2)n1	2.755%
CN1CCN2CCN(Cc3ccccc3Cn3cccn3)CC2C1 (centres undefined)	-0.2104%
Cc1cc(N2CCC(NC(=O)CCc3ccco3)CC2)nc(C)n1	7.107%
Cc1nc(CN2CCCC(NCCOCC(F)(F)F)C2)no1 (centres undefined)	-2.958%

SMILES	Percent Effect
CCc1noc(CNc2ccc(C(=O)N3CCCC3)cc2C)n1	101.8%
Cc1ccccc1C(=O)N1CCO[C@H]2[C@H](OCCN(C)C)CC[C@@H]21.O=C(O)C(F)(F)F	99.34%
NS(=O)(=O)Cc1ccc(CNc2cncc(-n3cccn3)n2)cc1	114%
CCOc1ccc(C(F)(F)F)cc1NCc1nc(C)c(C)o1	-3.649%
Cc1ncc(CNC2CCc3nc(C(C)C)nn3C2)s1 (centres undefined)	101%
CSCCC(O)C(=O)N1CCCN(Cc2ccc(F)cc2)CC1 (centres undefined)	20.52%
NC(=O)c1ccc(S(=O)(=O)NCCc2ccccn2)cc1	-9.373%
CC(C(=O)NCc1ccc(N2CCNC(=O)C2)cc1)n1cncn1 (centres undefined)	-3.383%
NC(=O)NC1CCN(Cc2ccc3c(c2)CCC3)CC1	-13.21%
CC1CCN(S(=O)(=O)NCC2CCOc3ccccc3C2)CC1 (centres undefined)	-7.362%
CN(Cc1ccncc1)c1cncc(Br)c1	97.92%
CCc1cc(NC2CCN(CC(N)=O)CC2)nc(N2CCCCC2)n1	3.351%
O=C(NCCn1ccnc1-c1cc2n(n1)CCCNC2)c1ccncc1	-0.5813%
Cn1cc(C(=O)NCc2cn3c(n2)CN(CC2CCOCC2)CC3)cn1.O=C(O)C(F)(F)F	-7.416%
CC(=O)N[C@@H]1CN(C(=O)c2cnccn2)C[C@H]1c1ccc(C)cc1	4.61%
CNC(=O)c1cnc2n1CCN(Cc1cccnc1)C2.O=C(O)C(F)(F)F.O=C(O)C(F)(F)F.O=C(O)C(F)(F)F	0.3449%
CNc1nc(C(=O)N2CCCC(c3nccn3CC3CCC3)C2)cs1 (centres undefined)	4.458%
Cc1c(NC(=O)c2noc3c2CCCC3)cnn1C	77.55%
Cc1cc(N2CCCN(C(=O)CSCC3CC3)CC2)ccn1	97.17%
O=C(C1CCCO1)N1C[C@@H]2CCN(c3cnccn3)C[C@@H]2C1.O=C(O)C(F)(F)F (some centres undefined)	102.5%
COCCC1(C(=O)O)CCCN(CC(=O)NCCc2ccccc2)C1 (centres undefined)	-1.604%
COc1ccc2c(c1)OCC(CNC(=O)CCc1c(C)n[nH]c1C)C2 (centres undefined)	2.391%

SMILES	Percent Effect
CN(C)C(=O)CN1C[C@@H]2CC[C@H](C1)N(C(=O)CCn1cncn1)C2	-10.88%
CC(C)c1ccccc1NC(=O)N1C[C@@H]2CC[C@H](C1)N(C)C2=O	-22.21%
CCC[C@H]1CN(CCOC)C[C@@H]1NC(=O)Cn1cc(C)cn1	-1.609%
NC1C=C(C(F)(F)F)NC=C1c1ccccc1 (centres undefined)	86.08%
CCc1nnc(CNCC2CCN(CC(O)c3ccccc3)CC2)o1 (centres undefined)	1.305%
CN(C)c1ncccc1CNS(=O)(=O)c1cc(F)ccc1F	114.6%
CC(C)n1cnnc1CN(C)C(=O)c1cc(COc2ccccc2)[nH]n1	-4.684%
OC1CCCOC12CCN(CCCOc1ccccc1F)CC2 (centres undefined)	114.2%
CC(C)OCC(=O)N1CCCN(Cc2ccc(C#N)cc2)CC1	-9.345%
CCCn1nc(C(=O)NCc2nnc3n2CCC3)ccc1=O	10.17%
CCn1cncc1CN(Cc1ccc(OC)cc1OC)CC1CCCO1.O=C(O)CC(O)(CC(=O)O)C(=O)O (centres undefined)	91.73%
Cc1cn2nc(N3CCCC3Cn3cccn3)sc2n1 (centres undefined)	112.3%
CN(Cc1cccc(C(=O)Nc2ccnn2C)c1)CC1(C)COC1	30.85%
FC(F)(F)c1cc(C2CCCN(Cc3cccnc3)C2)n[nH]1 (centres undefined)	5.486%
Cc1ccc(CN2C[C@@H]3CCCO[C@@H]3[C@H](NC(=O)CC3CC3)C2)s1.O=C(O)C(F)(F)F	2.329%
CCS(=O)(=O)N1CCC2(CC(=O)N(c3cccc(C)c3)C2)C1 (centres undefined)	-28.77%
CN(Cc1ccc2c(c1)OCO2)C(=O)c1ccn(C)c(=O)c1	11.43%
CCC(=O)N(C)CC(=O)Nc1ccc(Br)cn1	-3.099%
COc1ccc(-c2noc([C@@H]3C[C@@H](O)CN3C3CCN(C)CC3)n2)cc1	-10.46%
Cc1ccc2c(ccn2CCC(=O)NC[C@@H]2CCCN3CCCC[C@H]23)c1	-8.382%
CN(C)C1(CNc2ncc(Br)cn2)CCOCC1	25.75%
